Test results reported in PubChem BioAssay AID1159580 (chemical genetic matrix, 2015).
The campaign covered roughly 5,500 compounds. About 2,000 (36%) were called active. Inconclusive results (about 18%) are left out. No stated cut-off is given here; in the data, active means normalized growth mostly below about 0.91 (no sharp cut-off); inconclusive means no clear call, values can overlap the other calls; inactive means mostly above about 0.92. The list shows a part of the results.

Assay: chemical genetic growth profiling, strain panel (AID 1159580);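 further: tested at 20 µM; growth read once vehicle control cultures reached saturation at 30 °C; 1 = growth at the plate median or of vehicle wells; lower values mean less growth of the strain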
Conditions: S. cerevisiae deletion strains, growth OD
[1] = locus YHR030C, strain SLT2, active compounds read low

Measured: normalized growth

CCC(=O)NCC[C@@H]1CCc2ccc3c(c21)CCO3
active: locus YOR270C, strain vph1, active compounds read low 0.771
inactive: locus YAL021C, strain ccr4, active compounds read low 1.03 | locus YAL026C, strain drs2, active compounds read low 1.01 | locus YAL030W, strain snc1, active compounds read low 1.01 | locus YBL061C, strain skt5, active compounds read low 1.02 | locus YBR009C, strain hhf1, active compounds read low 0.987 | locus YBR023C, strain chs3, active compounds read low 1.02 | locus YBR171W, strain sec66, active compounds read low 1 | locus YBR231C, strain swc5, active compounds read low 0.993 | locus YBR279W, strain paf1, active compounds read low 1.02 | locus YCL011C, strain gbp2, active compounds read low 1 | locus YCL016C, strain dcc1, active compounds read low 1.04 | locus YCL061C, strain MRC1, active compounds read low 0.988 | locus YCL069W, strain vba3, active compounds read low 1 | locus YCR088W, strain abp1, active compounds read low 1.01 | locus YDL005C, strain med2, active compounds read low 0.995 | locus YDL040C, strain nat1, active compounds read low 1 | locus YDR001C, strain nth1, active compounds read low 1 | locus YDR069C, strain doa4, active compounds read low 0.982 | locus YDR137W, strain rgp1, active compounds read low 1.04 | locus YDR159W, strain sac3, active compounds read low 0.924 | locus YDR195W, strain ref2 1.01 | locus YDR297W, strain sur2, active compounds read low 0.989 | locus YDR334W, strain swr1, active compounds read low 1 | locus YDR335W, strain msn5, active compounds read low 0.998 | locus YDR392W, strain spt3, active compounds read low 0.988 | locus YEL003W, strain gim4, active compounds read low 0.972 | locus YEL037C, strain rad23, active compounds read low 1.01 | locus YEL061C, strain CIN8 (second series), active compounds read low 0.991 | locus YER015W, strain faa2, active compounds read low 1 | locus YER016W, strain bim1, active compounds read low 1.02 | locus YER111C, strain swi4, active compounds read low 1.03 | locus YER155C, strain BEM2 (second series), active compounds read low 1.06 | locus YFR010W, strain ubp6, active compounds read low 0.953 | locus YGL167C, strain pmr1, active compounds read low 1 | locus YGL173C, strain kem1, active compounds read low 0.978 | locus YGL227W, strain vid30, active compounds read low 1.01 | locus YGL240W, strain doc1, active compounds read low 1.01 | locus YGL253W, strain hxk2, active compounds read low 0.972 | locus YHR013C, strain ard1, active compounds read low 1.02 | locus YHR027C, strain rpn1, active compounds read low 0.998 | [1] 0.947 | locus YHR079C, strain IRE1, active compounds read low 0.953 | locus YHR142W, strain chs7, active compounds read low 0.989 | locus YJL092W, strain hpr5, active compounds read low 1.01 | locus YJL095W, strain BCK1 (second series), active compounds read low 1.01 | locus YJL095W, strain BCK1, active compounds read low 0.981 | locus YJL115W, strain asf1, active compounds read low 1.02 | locus YJL129C, strain trk1, active compounds read low 1 | locus YJL154C, strain vps35, active compounds read low 1.01 | locus YJL164C, strain tpk1, active compounds read low 0.968 | locus YJL166W, strain qcr8, active compounds read low 0.98 | locus YJL187C, strain SWE1, active compounds read low 1.01 | locus YJR066W, strain TOR1, active compounds read low 0.936 | locus YKL160W, strain elf1, active compounds read low 1.05 | locus YKR026C, strain gcn3, active compounds read low 1.01 | locus YKR091W, strain srl3, active compounds read low 1 | locus YLL001W, strain dnm1, active compounds read low 0.952 | locus YLL026W, active compounds read low 1 | locus YLL041C, strain sdh2, active compounds read low 0.997 | locus YLR027C, strain aat2, active compounds read low 0.999 | locus YLR113W, strain HOG1, active compounds read low 0.95 | locus YLR221C, strain rsa3, active compounds read low 0.953 | locus YLR258W, strain gsy2, active compounds read low 1.02 | locus YLR262C, strain YPT6 (second series), active compounds read low 1.01 | locus YLR320W, strain mms22, active compounds read low 0.975 | locus YLR342W, strain FKS1, active compounds read low 1 | locus YLR357W, strain rsc2, active compounds read low 1.02 | locus YLR370C, strain arc18, active compounds read low 1 | locus YLR384C, strain iki3, active compounds read low 1.01 | locus YML120C, strain ndi1, active compounds read low 0.963 | locus YMR058W, strain fet3, active compounds read low 1.01 | locus YMR125W, strain sto1, active compounds read low 1 | locus YMR129W, active compounds read low 0.985 | locus YMR205C, strain PFK2, active compounds read low 1 | locus YMR231W, strain pep5, active compounds read low 1 | locus YNL071W, strain lat1, active compounds read low 1.01 | locus YNL183C, strain NPR1, active compounds read low 0.904 | locus YNL209W, strain ssb2, active compounds read low 1.01 | locus YNL248C, strain rpa49, active compounds read low 1.01 | locus YNL322C, strain KRE1 (second series), active compounds read low 1.02 | locus YNR049C, strain mso1, active compounds read low 1 | locus YOR001W, strain rrp6, active compounds read low 0.929 | locus YOR070C, strain gyp1, active compounds read low 1.02 | locus YOR080W, strain dia2, active compounds read low 1.01 | locus YOR083W, strain WHI5, active compounds read low 0.966 | locus YOR106W, strain vam3, active compounds read low 1 | locus YOR231W, strain MKK1, active compounds read low 0.969 | locus YOR265W, strain rbl2, active compounds read low 1 | locus YOR290C, strain snf2, active compounds read low 1.01 | locus YPL051W, strain arl3, active compounds read low 1.06 | locus YPL078C, strain atp4, active compounds read low 1.03 | locus YPL106C, strain sse1, active compounds read low 1.04 | locus YPL240C, strain hsp82, active compounds read low 1.01 | locus YPL256C, strain CLN2, active compounds read low 0.942

CC(C)(C)C1=CC(=O)C=C(C(C)(C)C)C1=O
inactive: locus YAL013W, strain DEP1, active compounds read low 1.03 | locus YBR229C, strain ROT2, active compounds read low 1.04 | locus YDL101C, strain DUN1, active compounds read low 0.997 | locus YDL134C, strain PPH21, active compounds read low 1.01 | locus YDR150W, strain NUM1, active compounds read low 0.979 | locus YEL061C, strain CIN8, active compounds read low 1 | locus YGR078C, strain PAC10, active compounds read low 1.01 | [1] 0.996 | locus YHR087W, strain rtc3, active compounds read low 1 | locus YJR043C, strain POL32, active compounds read low 1.02 | locus YJR075W, strain HOC1, active compounds read low 1.01 | locus YLR039C, strain RIC1, active compounds read low 1.03 | locus YLR058C, strain SHM2 (second series), active compounds read low 1.02 | locus YLR085C, strain ARP6, active compounds read low 1.05 | locus YLR262C, strain YPT6, active compounds read low 1 | locus YML094W, strain GIM5, active compounds read low 1.01 | locus YMR219W, strain ESC1, active compounds read low 1.01 | locus YMR263W, strain SAP30, active compounds read low 1.02 | locus YMR307W, strain GAS1, active compounds read low 1.02 | locus YNL153C, strain GIM3, active compounds read low 1.03 | locus YNL298W, strain CLA4 (second series), active compounds read low 1.03 | locus YNL322C, strain KRE1, active compounds read low 1 | locus YNR030W, strain Alg12, active compounds read low 1.03 | locus YOL006C, strain TOP1, active compounds read low 1.05 | locus YPL055C, strain LGE1, active compounds read low 1.02 | locus YPL241C, strain CIN2, active compounds read low 0.999 | locus YPR135W, strain CTF4, active compounds read low 1.07
